esBAF inh – SWI/SNF esBAF complex inhibition; reporter increase, % at 12.5 µM; AID 602393; mouse ES cells, Bmi1-luciferase knock-in reporter, 24 h; 100% = twice the neutral-well signal; 350,000 compounds, 2% hits; in the data active = activation above about 40%; inconclusive = no clear call, values can overlap the other calls;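 also: a rise in the Bmi1 reporter signal indicates esBAF inhibition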
PHOSPHO1 block – inhibitors of human PHOSPHO1 phosphatase. Q8TCT1. recombinant PHOSPHO1, absorbance phosphatase assay. inhibition, % at 13.3 µM. 290,000 compounds, 1.1% hits. AID 1565; in the data active = inhibition above about 60%
Target sequence (Q8TCT1 whole entry, looked up): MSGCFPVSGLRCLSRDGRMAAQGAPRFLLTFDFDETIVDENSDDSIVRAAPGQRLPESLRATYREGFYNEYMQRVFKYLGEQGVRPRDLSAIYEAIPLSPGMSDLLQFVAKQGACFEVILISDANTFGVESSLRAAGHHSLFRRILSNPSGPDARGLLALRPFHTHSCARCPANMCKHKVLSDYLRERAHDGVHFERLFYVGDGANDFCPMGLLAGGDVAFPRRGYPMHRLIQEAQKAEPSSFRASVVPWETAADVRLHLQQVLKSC
A3A deaminase – blocks human APOBEC3A ssDNA deamination; P31941; recombinant A3A, FAM/TAMRA ssDNA deamination fluorescence; inhibition, % at 20 µM; 330,000 compounds, 0.41% hits; AID 493011;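 active = at least 40% inhibition at 20 µM here, with at most 30% in a related deaminase screen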
Target sequence (P31941 whole entry, looked up): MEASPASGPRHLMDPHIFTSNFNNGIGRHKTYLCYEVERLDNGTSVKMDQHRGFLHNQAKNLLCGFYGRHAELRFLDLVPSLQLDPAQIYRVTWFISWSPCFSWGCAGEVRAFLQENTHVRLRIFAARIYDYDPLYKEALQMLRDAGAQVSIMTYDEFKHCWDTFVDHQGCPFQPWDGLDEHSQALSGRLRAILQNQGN
Wnt bcat act – activators of Wnt/beta-catenin signaling; 300,000 compounds, 1.2% hits; AID 743398; Wnt/beta-catenin reporter cell assay, activator, plate reader; activation, % at 9.35 µM; in the data active = activation above about 30%, passing the limit was not always enough; inconclusive = no clear call, values can overlap the other calls
A3G deaminase – APOBEC3G (human) deaminase inhibition. AID 493012. 330,000 compounds, 0.28% hits. inhibition, % at 20 µM. Q9HC16. recombinant A3G, ssDNA deamination FAM/TAMRA fluorescence;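 active = inhibition of at least 40% at 20 µM, with no more than 30% in the related APOBEC3A deaminase screen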
MITF act – activators of MITF-driven TRPM1 promoter activity in SK-MEL-5 cells. 300,000 compounds, 0.75% hits. activation, % at 12.5 µM. SK-MEL-5 TRPM1-promoter luciferase, 24 h; % of positive control, neutral wells = 0;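 active = mean activation of at least 80% with every replicate also reaching 80%; inconclusive = mean reaches 80% but some replicate falls short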
Numbers stand for hits; 0 = inactive; ? = inconclusive; - = no result shown. Shown are actives, neighbours in structure and some others; about 3.6% of the full set was active somewhere.

SMILES	esBAF inh	PHOSPHO1 block	A3A deaminase	Wnt bcat act	A3G deaminase	MITF act
Cc1[nH]c2ccc(C(=O)OCCN(C)C)cc2c1C	0	0	0	0	0	0
C[C@@H]1CN([C@@H](C)CO)C(=O)c2cccc(NS(=O)(=O)c3ccc(Cl)cc3)c2O[C@@H]1CN(C)C	0	-	-	-	-	-
CO[C@H](CN(C)C(=O)c1ccccc1F)[C@@H](C)CN([C@H](C)CO)S(=O)(=O)c1ccc(Cl)cc1	0	-	-	-	-	-
Cc1cccc2c1-c1sc(C(=O)Nc3nccs3)cc1CO2	47	0	0	0	0	0
CCOC(=O)c1ccc(NC(=O)N2CCCCC2)cc1	0	0	0	-	0	101
C[C@H](CO)N1C[C@H](C)[C@@H](CN(C)Cc2ccc(Cl)c(Cl)c2)Oc2c(cccc2N(C)C)C1=O	0	-	-	-	-	-
COc1cccc(-n2c(COc3ccc(C)cc3)nnc2SCC(N)=O)c1	0	0	0	-	0	0
CCc1c(C)nc(SCC(=O)c2cccs2)c(C#N)c1C	54	0	0	-	0	0
COc1ccccc1N1CCN(c2cc(N3CCCC3)nc(C)n2)CC1	0	0	0	-	0	0
COc1ccc(CC(=O)NCc2nnc(SCC(=O)Nc3ccc(OC)cc3)n2C)cc1	-	65.8	0	0	0	0
Cc1nc2ccc(NC(=O)N(C)c3ccccc3)cc2s1	-	0	0	-	0	0
O=C(C[C@@H]1C[C@H]2c3cc(NC(=O)c4cccnc4)ccc3O[C@H]2[C@H](CO)O1)NCc1ccncc1	0	-	-	-	-	-
CCN(CC(=O)Nc1ccc2c(c1)OCCO2)C(=O)c1ccc(C(F)(F)F)cc1	-	-	0	0	0	107.4
CCOc1ccc2nc(N3CCC(C(=O)Nc4nnc(CC)s4)CC3)sc2c1	48.0	0	0	0	0	0
CN1CCN(C(c2ccccn2)c2cc(Cl)c3cccnc3c2O)CC1 (stereo not drawn)	0	0	0	58	0	0
CCNC(=O)C[C@@H]1CC[C@H]2[C@@H](COC[C@H](O)CN2C(=O)Nc2c(C)noc2C)O1	0	-	-	-	-	-
C[C@H](CO)N1C[C@H](C)[C@H](CN(C)C(=O)Nc2ccc(C(F)(F)F)cc2)Oc2ccc(NS(C)(=O)=O)cc2C1=O	0	-	-	-	-	-
O=C(/C=C/c1cc2ccccc2o1)c1ccccc1O	-	0	0	39	0	?
Cc1noc(C)c1S(=O)(=O)N(C)C[C@H]1OCCCC[C@@H](C)Oc2ccc(NS(=O)(=O)c3ccc(F)cc3)cc2C(=O)N([C@@H](C)CO)C[C@@H]1C	0	-	-	-	-	-
S=C(NCc1ccco1)Nc1ccc(Cl)c(Cl)c1	0	72	0	0	0	0
Brc1ccccc1OCCCn1cnc2ccccc21	47.7	0	0	0	0	91.7
COc1ccccc1OCCCC(=O)Nc1nccs1	82	0	0	0	0	0
COc1ccc(NC(=O)N2CCc3ccccc32)cc1	0	0	0	-	0	0
c1ccc(-c2nnc(-c3ccccc3)nn2)cc1	-	0	0	50	0	-
O=C(NCC[C@H]1CC[C@@H](NC(=O)C2CCCCC2)[C@H](CO)O1)Nc1ccc(Cl)cc1	0	-	-	-	-	-
SMILES	esBAF inh	PHOSPHO1 block	A3A deaminase	Wnt bcat act	A3G deaminase	MITF act
O=S(=O)(c1ccc(OCc2nc3ccccc3s2)c(Cl)c1)N1CCOCC1	86	0	0	-	0	0
CCn1c(SCC(=O)Nc2c(C)n(C)n(-c3ccccc3)c2=O)nc2c1c(=O)n(C)c(=O)n2C	-	64.2	0	0	0	0
CCn1c(SCc2nc3ccccc3s2)nc2cc(S(=O)(=O)N3CCOCC3)ccc21	62	-	0	?	0	0
CN1CCN(C(=O)C[C@@H]2C[C@H]3c4cc(NC(=O)C5CCC5)ccc4O[C@H]3[C@@H](CO)O2)CC1	0	-	-	-	-	-
COc1ccccc1N1CCN(c2ccc3ccccc3n2)CC1	0	0	0	0	0	108
CCCC(=O)Nc1sc(C(=O)OC)c(C)c1C(N)=O	0	76.7	0	0	0	0
Cc1cc(NC(=O)c2ccccc2)no1	0	0	0	0	0	0
O=C(Nc1nnc(Cc2ccccc2)s1)c1cccs1	44	0	0	-	0	0
Cc1ccccc1-c1nc2cc(Cl)ccc2o1	-	0	0	38	0	?
COc1cc(C2C(C(=O)c3ccc(C)o3)=C(O)C(=O)N2c2cc(C)on2)cc(Br)c1O (stereo not drawn)	0	0	0	-	0	0
CCCN(C)C[C@H]1Oc2cc(C#CC3CCCCC3)ccc2S(=O)(=O)N([C@H](C)CO)C[C@@H]1C	0	-	-	-	-	-
O=C(NNc1ccccc1)c1ccccc1	0	-	-	0	-	0
Cc1cc(NC(=S)NC(=O)CC(C)C)ccc1Br	57.9	0	0	0	0	0
CCC(=O)N1[C@@H]2c3ccc(C4=CCCC4)c(=O)n3C[C@@H]2[C@@H](CO)[C@@H]1C(=O)NC1CCCC1	0	-	-	-	-	-
COc1ccc(N2C(=O)c3ccccc3NC23CCC(C)CC3)cc1 (stereo not drawn)	-	0	0	-	0	0
CC[C@@H](NS(=O)(=O)c1ccc(C)cc1)C(=O)Oc1ccc2c3c(c(=O)oc2c1)CCC3	-	0	0	0	0	0
CCSCc1nnc(SCC(=O)Nc2nccs2)n1CC	-	60.0	0	0	0	0
C[C@@H]1CN([C@@H](C)CO)C(=O)c2cccc(NC(=O)Nc3ccc4c(c3)OCO4)c2O[C@H]1CN(C)Cc1ccc(Cl)c(Cl)c1	55.3	-	-	-	-	-
c1ccc(-n2ncc3c(NC4CCCCCC4)ncnc32)cc1	55	0	0	0	0	-
Oc1ccccc1/C=N/NC(=S)NC1CC2C=CC1C2 (stereo not drawn)	0	0	0	0	0	-
CS(=O)(=O)Nc1ccc2c(c1)[C@H]1C[C@H](CC(=O)N3CCOCC3)O[C@H](CO)[C@H]1O2	0	-	-	-	-	-
CC(C)(C)NC(=O)Nc1ccc2nccnc2c1	51.6	0	0	-	0	0
C[C@@H]1CN([C@@H](C)CO)C(=O)CCCn2cc(nn2)CO[C@@H]1CN(C)C(=O)Oc1ccccc1	0	-	-	-	-	-
CC(=O)C1=C(c2cccc([N+](=O)[O-])c2)N(C(C)=O)n2c(C)nnc2S1	-	0	0	75.1	0	0
S=c1nn[nH]n1C12CC3CC(CC(C3)C1)C2	0	101.6	0	-	0	0
SMILES	esBAF inh	PHOSPHO1 block	A3A deaminase	Wnt bcat act	A3G deaminase	MITF act
CNC[C@@H]1Oc2c(NC(=O)Nc3ccc4c(c3)OCO4)cccc2C(=O)N([C@@H](C)CO)C[C@@H]1C	0	-	-	-	-	-
Cc1ccccc1C(=O)O/N=C(\N)Cc1cccs1	52.6	0	0	0	0	93.6
Nc1c(C(=O)NC2CC2)sc2nc3c(c(-c4ccco4)c12)CC/C3=C/c1ccco1	-	81	-	-	-	0
Cc1c(Cl)c(C(=O)NNC(=S)Nc2ccccc2)nn1C	-	66	0	-	0	0
N/C(=N\OC(=O)c1ccc(Cl)cc1Cl)c1ccncc1	-	0	0	35	0	-
Cc1ccccc1-c1nnc(SCc2ccccc2)o1	63.1	0	0	-	0	-
O=c1c2c(-c3cccs3)csc2[nH]c(=S)n1-c1ccccc1	-	67.1	0	-	0	0
CO[C@@H]1CN(C)C(=O)c2cc(NC(C)=O)ccc2OC[C@H](C)N(CC2CCCCC2)C[C@H]1C	0	-	-	-	-	-

Compound activity deposited in PubChem by several laboratories.
